Laboratory results: PubChem BioAssay
Active and inactive are the calls of the source. Cut-off read from the data, not from the text of the source, unless noted: active = inhibition above about 30%; inactive = the rest.

Legend:
[1] = HUVEC growth inhibition – cell-based, human, primary screen (AID 575;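 active = viability at or below 30% in both replicate assays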;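 note: 100% = median of untreated cell wells with 0.1% DMSO on each plate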); conditions: HUVEC proliferation, CellTiter-Glo luminescence, 72 h; at 10 µM; stronger effect = lower value
[2] = growth inhibitors of H69AR lung tumor, primary screen, human, duplicate replicates (AID 580;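 active = viability at or under a set limit in both replicates, limit being median viability minus 3 SD, cut at about 48% in these data, passing the limit was not always enough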;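 note: 100% = mean luminescence of untreated wells and 0% = no signal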); conditions: H69AR lung tumor cells viability, ATP luminescence, 72 h; at 10 µM; stronger effect = lower value
[3] = reversal of MRP1-mediated doxorubicin resistance, pilot screen, H69AR cells, doxorubicin co-treatment (AID 601;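 active = viability loss from added drug above about 55%, and viability with drug at most 40%, in both replicates, limit read from the data, passing the limit was not always enough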); conditions: CellTiter-Glo, 72 h, at 10 µM; for differential viability (reversal): stronger effect = higher value
[4] = 384-well plate pilot, post-Golgi transport modulator project, inhibition of yeast transport mutant growth (AID 636; in the data active = inhibition above about 31%); conditions: absorbance 615 nm, about 18 h, stronger effect = higher value
[5] = growth suppression of yeast trafficking mutant, preliminary HTS, modulators of trafficking downstream of Golgi apparatus project, 1536-format plate, OD 615 nm (AID 637); conditions: yeast transport mutant growth, absorbance 615 nm, 18 h; stronger effect = higher value
[6] = H69AR cells + 2 uM doxorubicin, measured here: viability with 2 uM doxorubicin, stronger effect = lower value
[7] = H69AR cells, compound alone cytotoxicity

Structure (SMILES) | viability [1] | viability [2] | differential viability (reversal) ([3]; H69AR cells + 2 uM doxorubicin) | viability [3, 6] | viability [3, 7] | inhibition [4] | inhibition [5]
CSc1cccc(NC(=O)CN(C)S(=O)(=O)c2ccccc2)c1 | 74.9% (inactive) | 95.1% (inactive) | 15.1% (inactive) | 80% | 95.1% | -4.93% (inactive) | 1.27% (inactive)
CSc1nc2ccc(S(=O)(=O)N3CCOCC3)cc2s1 | 101% (inactive) | 89.9% (inactive) | -4.54% (inactive) | 94.4% | 89.9% | -6.53% (inactive) | 2.06% (inactive)
Cc1ccc2nc(CSc3nnc(-c4ccco4)n3-c3ccccc3)cc(=O)n2c1 | 109% (inactive) | 87.2% (inactive) | -10.8% (inactive) | 98% | 87.2% | 4.81% (inactive) | 16.4% (inactive)
O=S(=O)(c1ccccc1)N1CCN(C2CCCCCCC2)CC1 | 100% (inactive) | 87.5% (inactive) | -6.82% (inactive) | 94.3% | 87.5% | -1.45% (inactive) | 1.9% (inactive)
Cc1ccccc1NC(=O)c1ccccc1 | 103% (inactive) | 99.6% (inactive) | 11.8% (inactive) | 87.8% | 99.6% | -5.92% (inactive) | 2.7% (inactive)
Cc1cc(C)n(-c2nc(C)nc3c2cnn3-c2ccccc2)n1 | 87.4% (inactive) | 87.3% (inactive) | -1.5% (inactive) | 88.8% | 87.3% | -3.77% (inactive) | 6.19% (inactive)
Nc1nc(Nc2ccc(Cl)cc2Cl)nc(C(F)(F)F)n1 | 73.9% (inactive) | 89.8% (inactive) | 11.7% (inactive) | 78% | 89.8% | -5.6% (inactive) | 11.3% (inactive)
O=C(CCC(=O)N1CCN(S(=O)(=O)c2ccccc2)CC1)c1cccs1 | 102% (inactive) | 90.9% (inactive) | 4.42% (inactive) | 86.5% | 90.9% | -5.32% (inactive) | -3.33% (inactive)
C=CCC(Nc1ccco1)c1ccccc1 (centres undefined) | 95.8% (inactive) | 102% (inactive) | 14.1% (inactive) | 87.8% | 102% | -3.55% (inactive) | -0.32% (inactive)
COc1ccc(-n2c(N)c(C(=O)NCc3ccco3)c3nc4ccccc4nc32)c(OC)c1 | 61.8% (inactive) | 11% (active) | -1.38% (inactive) | 12.4% | 11% | -0.8% (inactive) | -0.16% (inactive)
O=C(NCCc1ccccc1)c1cc(-c2ccco2)on1 | 81.3% (inactive) | 88.6% (inactive) | – | – | – | -4.08% (inactive) | 7.94% (inactive)
Cc1cccc2cc(CN(Cc3nnnn3Cc3ccco3)C3CCCC3)c3nnnn3c12 | 86.8% (inactive) | 85.6% (inactive) | – | – | – | 68.2% (active) | 4.44% (inactive)
Cc1csc(NC(=O)c2cccc(S(=O)(=O)N3CCCCC3)c2)n1 | 70.6% (inactive) | 87.5% (inactive) | -3.96% (inactive) | 91.5% | 87.5% | -3.51% (inactive) | -9.05% (inactive)
Cc1ccc(CC23CN4CCN(CC(C4)C2O)C3)c(C)c1 (centres undefined) | 109% (inactive) | 94.6% (inactive) | 8.52% (inactive) | 86.1% | 94.6% | -2.37% (inactive) | 3.02% (inactive)
CCCCCCNC(=O)c1c(N)n(/N=C/c2ccco2)c2nc3ccccc3nc12 | 53.7% (inactive) | 78.4% (inactive) | -0.96% (inactive) | 79.4% | 78.4% | -4.4% (inactive) | -0.16% (inactive)
COc1ccc(C)cc1-n1nnnc1SCC(=O)NC(=O)NCc1ccco1 | 90.9% (inactive) | 87.3% (inactive) | 9.23% (inactive) | 78.1% | 87.3% | -1.69% (inactive) | 3.17% (inactive)
O=C(CN1C(=O)COc2ccccc21)NCCCN1CCN(Cc2ccccc2)CC1 | 98.5% (inactive) | 87.3% (inactive) | 2.35% (inactive) | 85% | 87.3% | 3.51% (inactive) | 22.4% (inactive)
c1ccc2[nH]c(CSc3nnc(-c4ccncc4)o3)nc2c1 | 104% (inactive) | 90.9% (inactive) | -5.82% (inactive) | 96.7% | 90.9% | -2.24% (inactive) | 2.06% (inactive)
COCCN(CC(=O)Nc1ccccc1C)S(=O)(=O)c1ccc(S(=O)(=O)N2CCCC2)cc1 | 101% (inactive) | 95.7% (inactive) | 4.26% (inactive) | 91.5% | 95.7% | -7.2% (inactive) | 4.13% (inactive)
COc1ccc(NC(=O)c2ccco2)cc1NC(=O)c1cccs1 | 92.2% (inactive) | 88.5% (inactive) | -3.49% (inactive) | 92% | 88.5% | 0.13% (inactive) | 13.8% (inactive)

Structure (SMILES) | viability [1] | viability [2] | differential viability (reversal) ([3]; H69AR cells + 2 uM doxorubicin) | viability [3, 6] | viability [3, 7] | inhibition [4] | inhibition [5]
Cc1cc2c(c(=O)n1CCN(C)C)C(c1ccncc1)C(C#N)=C(N)O2 (centres undefined) | 103% (inactive) | 103% (inactive) | 0.98% (inactive) | 102% | 103% | -2.37% (inactive) | -6.51% (inactive)
O=S1(=O)C=C(Sc2nnc(-c3ccccc3)o2)c2ccccc21 | 42.9% (inactive) | 1.65% (active) | 0.375% (inactive) | 1.27% | 1.65% | 57% (active) | 95.8% (active)
COc1ccc(CCNc2oc(Cc3cccc4ccccc34)nc2C#N)cc1OC | 68.8% (inactive) | 73.1% (inactive) | -7.3% (inactive) | 80.4% | 73.1% | -5.07% (inactive) | 1.9% (inactive)
COCCCNC(=O)CC(NS(=O)(=O)c1ccc(Cl)cc1)c1ccco1 (centres undefined) | 106% (inactive) | 87.5% (inactive) | 2.94% (inactive) | 84.6% | 87.5% | -0.91% (inactive) | -3.02% (inactive)
CCc1c(C)nc(N2CCN(Cc3ccccc3)CC2)[nH]c1=O | 115% (inactive) | 103% (inactive) | 18.8% (inactive) | 84.6% | 103% | -0.53% (inactive) | 0.32% (inactive)
CCOC(=O)C1=C(Cn2cnc3ccccc32)NC(=O)NC1c1cc(C)ccc1C (centres undefined) | 93.7% (inactive) | – | -17.6% (inactive) | 60.1% | 42.5% | -1.71% (inactive) | 1.43% (inactive)
Cc1cc(C)c(C(=O)CSc2nnc(-c3ccccc3Br)o2)cc1C | – | 73.1% (inactive) | -2.75% (inactive) | 75.8% | 73.1% | -3.87% (inactive) | 3.49% (inactive)
Cc1ccc(C2C3CN(C(C)C)CC=C3C(C#N)=C(N)C2(C#N)C#N)cc1 (centres undefined) | 62.9% (inactive) | – | – | – | – | -6.27% (inactive) | 1.43% (inactive)
CC(C)(C)C1CCc2onc(C(=O)Nc3cnn(Cc4ccc(F)cc4)c3)c2C1 (centres undefined) | – | 32.9% (active) | -17.6% (inactive) | 50.6% | 32.9% | 0% (inactive) | 3.02% (inactive)
CC(C)(C)n1nnnc1CN(Cc1ccco1)Cc1cc2cc3c(cc2[nH]c1=O)OCO3 | 78% (inactive) | – | -8.75% (inactive) | 68% | 59.3% | -8% (inactive) | 0.16% (inactive)
COc1ccc(Cn2c(C)nc3c(c2=O)c2nc4ccccc4nc2n3Cc2ccco2)cc1 | 62% (inactive) | – | 3.86% (inactive) | 30.8% | 34.6% | -1.71% (inactive) | 5.56% (inactive)
CC(C)Cn1c(N)c(C(=O)NCCN2CCOCC2)c2nc3ccccc3nc21 | 52.3% (inactive) | – | -23.6% (inactive) | 79.3% | 55.7% | -5.2% (inactive) | 3.65% (inactive)
NC(=O)SCC(=O)Nc1cccc(Cl)c1 | 58.4% (inactive) | – | 9.55% (inactive) | 56.8% | 66.4% | -5.19% (inactive) | 2.06% (inactive)
CSc1ccc2c(c1)N(CCC1CCCCN1C)c1ccccc1S2 (centres undefined) | 2.44% (active) | – | 0.67% (inactive) | 1.26% | 1.93% | – | –
OCCNc1ncnc2c1c(-c1ccccc1)c(-c1ccccc1)n2Cc1ccco1 | – | 72.4% (inactive) | 23.7% (inactive) | 48.8% | 72.4% | -5.66% (inactive) | 15.7% (inactive)
CC[C@H]1CN2CCc3cc(OC)c(OC)cc3[C@@H]2C[C@@H]1C[C@H]1NCCc2cc(OC)c(OC)cc21 | 11% (active) | – | 10.2% (inactive) | 13.3% | 23.5% | -1.69% (inactive) | 2.17% (inactive)
CCn1c(=N)n(CC(O)COc2cccc(C)c2)c2ccccc21 (centres undefined) | – | 69.9% (inactive) | -2.36% (inactive) | 72.3% | 69.9% | 3.55% (inactive) | -5.08% (inactive)
COc1cc(-n2nc(C)c3c2OC(N)=C(C#N)C3c2ccccc2)c(Cl)c(Br)c1O (centres undefined) | 50% (inactive) | – | 1.54% (inactive) | 68% | 69.5% | -6.4% (inactive) | -4.6% (inactive)
O=S(=O)(Cc1ccc(Cl)cc1)Nc1ccc2c(c1)OCO2 | – | 104% (inactive) | 17.3% (inactive) | 86.8% | 104% | -0.53% (inactive) | 4.29% (inactive)
Cn1cc(-c2nc3ccccc3[nH]2)c2ccccc21 | 81% (inactive) | – | -9.86% (inactive) | 72% | 62.2% | -7.33% (inactive) | -0.63% (inactive)
